Assay outcomes (PubChem BioAssay)
IL-1B inflam inh: blocks inflammasome-driven IL-1 beta release; 360,000 compounds, 4.7% hits; activity change, % at 57.5 µM; THP-1 LPS/ATP IL-1B secretion, AlphaLISA, 16 h; hits give low values; AID 743279; in the data active = activity change below about -50%; inconclusive = mostly about -30% to -49%; also: % is scaled to controls: 0 for no effect and ±100 for the full control effect
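THP-1 cells pretreated 1 hr with compounds (up to 57.5 uM final), then stimulated with LPS (250 ng/mL final) plus ATP (1.25 mM final); secreted IL-1B measured by AlphaLISA after 16 hr, decreased signal indicating inhibition.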
ClpP mod: qHTS Assay for Activators of ClpP. ATP-dependent Clp protease proteolytic subunit (Bacillus subtilis (strain 168)), P80244. purified B. subtilis ClpP, FRET peptide cleavage, 20 min. Potency, µM (top dose mostly 57.5 µM), for inactives: at the top dose activity change, negative = active. 340,000 compounds, 1.9% hits. AID 651965, 2013; active = well fitted falling curve with a large enough effect; inconclusive = small, poorly fitted or top-dose-only effect; inactive = no such curve, though single readings can be large or run the other way; also: potency is read from the fitted curve at half-maximal effect; the source files actives as falling curves though it sought activators and does not explain the sign; nearly all actives have a fitted effect of over 65% in size
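Buffer: 100 mM Tris/HCl pH8, 100 mM KCl, 0.05% low protease BSA, 2.5% glycerol, 0.01% Tween-20. ClpP 10 microg/mL final; 20 min RT; delta FRET normalized to ADEP and DMSO controls.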
TDP1 cell CPT: growth inhibition of DT40 Tdp1-/-;hTDP1 cells with camptothecin (screen for TDP1 inhibitors); chicken DT40 Tdp1-/-;hTDP1 cells + 20 nM CPT, ATP luminescence, 48 h; Potency, µM (highest dose often 46.2 µM), inactives show at the top dose activity change, negative = growth inhibition, most hits filed as inhibitors; 420,000 compounds, 12% hits; AID 686979; also: potency is read from the fitted curve at half-maximal effect; % is scaled to controls: 0 for no effect and ±100 for the full control effect; nearly all actives have a fitted effect of over 55% in size
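Cell growth measured by CellTiter-Glo luminescence after a minimum 48 h, 37 C compound exposure with 20 nM CPT in Tdp1-knockout DT40 cells stably expressing hTDP1, seeded 400/well; qHTS titration format.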
DRD3 agonist: activates the human D3 dopamine receptor | P35462 | D3R DiscoveRx beta-arrestin cells, luminescence, 90 min | max activation, % | 410,000 compounds, 0.58% hits | AID 652048; in the data active = max activation above about 30%; also: 0% is about no effect
Target sequence (P35462 whole entry, looked up): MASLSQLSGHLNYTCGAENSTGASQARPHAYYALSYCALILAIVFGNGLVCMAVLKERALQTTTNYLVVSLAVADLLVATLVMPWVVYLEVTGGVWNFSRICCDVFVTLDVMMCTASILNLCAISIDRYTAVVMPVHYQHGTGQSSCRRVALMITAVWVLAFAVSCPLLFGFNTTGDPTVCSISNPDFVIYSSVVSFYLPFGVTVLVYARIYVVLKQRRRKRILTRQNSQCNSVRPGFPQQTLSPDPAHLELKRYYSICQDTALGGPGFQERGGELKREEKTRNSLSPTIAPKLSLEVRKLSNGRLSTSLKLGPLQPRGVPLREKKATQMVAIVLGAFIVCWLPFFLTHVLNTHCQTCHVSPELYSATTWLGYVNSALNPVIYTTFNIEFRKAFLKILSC
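Agonist-mode cell screen: cells plated at 1500/well and incubated overnight at 37 °C, then exposed to library compounds for 90 min at 37 °C. Detection reagent was added for 30–60 min at room temperature, and luminescence was read.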
DRD3 antagonist: blocks the human D3 dopamine receptor | max response, negative = inhibition, % | D3R cells, DiscoveRx beta-arrestin luminescence, antagonist mode; hits give low values | 360,000 compounds, 2.5% hits; in the data active = max response below about -50%; inconclusive = no clear call, values can overlap the other calls; also: % is scaled to controls: 0 for no effect and ±100 for the full control effect
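Cells plated overnight at 1500 cells/well, then exposed to library compounds with dopamine controls for 90 minutes at 37 degrees C. DiscoveRx reagent added for 30–60 minutes at room temperature; luminescence read, quantitative HTS format.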
TDP1 cell noCPT: qHTS for Inhibitors of human tyrosyl-DNA phosphodiesterase 1 (TDP1): qHTS in cells in absence of CPT; DT40 Tdp1-/- hTDP1 cells, no CPT, ATP luminescence, 48 h; Potency, µM (top dose mostly 46.2 µM), for the others: at the top dose activity change, negative = growth inhibition, usual class: inhibitors; 420,000 compounds, 15% hits; AID 686978, 2013; also: potency is read from the fitted curve at half-maximal effect; % is scaled to controls: 0 for no effect and ±100 for the full control effect; nearly all actives have a fitted effect of over 55% in size
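Readout: luminescence from CellTiter-Glo after 30 min in the dark at RT. Cells: DT40 Tdp1-/- with stable hTDP1, 400/well. Exposure: compounds alone, ≥48 hr, 37 °C.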
An asterisk follows results filed as active. This is a sample that favours compounds with a hit; in the whole collection about 21% have one here. Unless noted, calls follow the shape of the dose curve; as a rule, active = well fitted inhibition curve with a large enough effect; inconclusive = small, poorly fitted or top-dose-only effect; inactive = flat fitted curve, though single readings scatter.

For Cc1c(Cl)cccc1-c1ccc(/C=C(\C#N)c2nc3ccccc3[nH]2)o1 the results were ClpP mod -1%, TDP1 cell CPT 10µM*, DRD3 agonist -9 and TDP1 cell noCPT 4.1µM*.
For CCOc1cc(N2CCOCC2)c(OCC)cc1NC(=O)COc1ccccc1[N+](=O)[O-] the results were IL-1B inflam inh -80*, TDP1 cell CPT -10%, DRD3 agonist 5, DRD3 antagonist 11 and TDP1 cell noCPT inconclusive.
`CN1C(=O)c2ccccc2C(C(=O)O)C1c1cccc(F)c1` (stereo not drawn) gave IL-1B inflam inh 28, ClpP mod 0%, TDP1 cell CPT inconclusive, DRD3 agonist 4, DRD3 antagonist 9 and TDP1 cell noCPT 26µM*.
COc1ccc(OC)c(CNCc2c(C(=O)O)n(Cc3cccc(F)c3)c3cc(OC)ccc23)c1 was read as ClpP mod -5%, TDP1 cell CPT inconclusive, DRD3 agonist 1 and TDP1 cell noCPT 21µM*.
For COc1ccc(S(=O)(=O)N2CCCOC2CNC(=O)C(=O)NCCCN2CCOCC2)cc1C (stereo not drawn) the results were IL-1B inflam inh inactive, ClpP mod 0%, TDP1 cell CPT -7%, DRD3 agonist -8, DRD3 antagonist -5 and TDP1 cell noCPT -2%.
Screening CCCCOc1cccc(C(=O)NC(=S)Nc2cccc(C(F)(F)F)c2)c1 returned IL-1B inflam inh -9, ClpP mod 1%, TDP1 cell CPT inconclusive, DRD3 agonist -14, DRD3 antagonist -7 and TDP1 cell noCPT 29µM*.
Cc1ccc(S(=O)(=O)NCCc2nnc3ccc(SCC(=O)Nc4ccc(F)cc4F)nn23)cc1 was read as ClpP mod -3%, TDP1 cell CPT -22%, DRD3 agonist 2 and TDP1 cell noCPT 5%.
`COc1ccc2cc(C(=O)C3CCCN(C(=O)c4cnccn4)C3)ccc2c1` (stereo not drawn) gave IL-1B inflam inh -11, TDP1 cell CPT inconclusive, DRD3 agonist -2, DRD3 antagonist 13 and TDP1 cell noCPT inconclusive.
`CCOC(=O)c1cnc(SCc2nc(N)nc(Nc3ccccc3)n2)nc1N` gave IL-1B inflam inh 6, ClpP mod 5%, TDP1 cell CPT 16µM*, DRD3 agonist 1, DRD3 antagonist 32 and TDP1 cell noCPT 16µM*.
Nc1ccc(C(=O)c2cccs2)cc1[N+](=O)[O-] was read as IL-1B inflam inh -17, ClpP mod -1%, TDP1 cell CPT -11%, DRD3 agonist 0, DRD3 antagonist -14 and TDP1 cell noCPT -25%.
`COc1ccc(CCCc2nnc(SCc3nc4ccccc4c(=O)[nH]3)n2C)c(C)c1` gave IL-1B inflam inh 1, ClpP mod 0%, TDP1 cell CPT -25%, DRD3 agonist 2, DRD3 antagonist -21 and TDP1 cell noCPT -10%.
Cn1c(=O)c2c(nc(Br)n2Cc2ccc3ccccc3c2)n(C)c1=O was read as IL-1B inflam inh -29, ClpP mod 1%, TDP1 cell CPT 21µM*, DRD3 agonist 2, DRD3 antagonist 49 and TDP1 cell noCPT inconclusive.
Screening COc1ccccc1CC(=O)Nc1sc2c(c1C(N)=O)CCCC2 returned IL-1B inflam inh 10, TDP1 cell CPT -5%, DRD3 agonist -1, DRD3 antagonist -16 and TDP1 cell noCPT -32%.
